The text below walks through data of PubChem BioAssay AID588324 (National Center for Advancing Translational Sciences (NCATS), 2011).

Inconclusive results are not listed. The source made the active and inactive calls. The call rests on the fitted dose curve; in most records, active means well fitted inhibition curve with a large enough effect; inconclusive means small, poorly fitted or top-dose-only effect; inactive means flat fitted curve, though single readings scatter.

The assay concerns Trypanosoma cruzi 6-phosphofructokinase. In words: Confirmatory Assay to Find Inhibitors of T. brucei phosphofructokinase: Counter Screen against T cruzi PFK. As to conditions: ADP-Glo luminescence, 45 min; series mostly up to 57.5 µM. An excerpt:
Various species of the protozoan family Trypanosomatidae are responsible for a range of serious human diseases in tropical and subtropical areas of the world. […] Many of the disorders caused by trypanosomatids are fatal if left untreated, but most currently used drugs are inefficient and toxic. […] Oxidative metabolism involving the mitochondrial tricarboxylic acid cycle and oxidative phosphorylation are repressed in these parasites, and recent RNA interference (RNAi) experiments have shown that even partial depletion of certain individual glycolytic enzymes can lead to the death of cultured parasites. One such glycolytic enzyme, phosphofructokinase (PFK), catalyzes the formation of fructose-1,6-bisphosphate (F1,6BP) and ADP from fructose-6-phosphate (F6P) and ATP, and in many metabolic circumstances makes an important contribution to the control of flux through the glycolytic pathway. As a specific glycolytic target, PFK is particularly attractive as it catalyzes the first irreversible step in glycolysis, and structural and kinetic studies have shown very substantial and essential differences from corresponding host enzymes, allowing for the discovery of parasite-selective inhibitors. Confirmed qHTS active compounds were tested against T cruzi PFK. A luminescent biochemical assay was performed that used luciferase-based nucleotide detection (ADP-Glo, Promega) to examine the effect of identified actives against another trypanosomal isoform of PFK, namely Trypansoma cruzi, for target specificity. The assay is identical in concept to the T. brucei PFK qHTS assay, but instead uses the T. cruzi isoform of PFK (expressed and purified by U. of Edinburgh). NIH Molecular Libraries Probe Production Network [MLPCN] NIH Chemical Genomics Center [NCGC] Grant: 1 R03 MH092153-01 PI Name: Malcolm Walkinshaw, University of Edinburgh
Substrate buffer was dispensed into white, solid 1536-well plates at 3 uL/well in 0.1M triethanolamine (TEA) buffer, pH 8.0, containing final concentrations of 5 mM MgCl2, 0.01% Tween20, 0.6mM fructose-6-phosphate (F6P) and 0.1mM ATP. Then, 23nl of compounds or DMSO were delivered to each well using a pin tool. One uL of T. cruzi PFK (0.1M TEA, 0.01% Tween20, 0.1% bovine serum albumin (BSA) and […] PFK, final concentrations) was then dispensed, and plates were incubated at room temperature for 45 min. The luminescent detection reagent, ADP-Glo (Promega), was then added in two steps: the first reagent, ADP-Glo (which converts remaining uncatalyzed ATP), was added at 2.5uL/well and incubated for ten minutes at room temperature, and the second component, Kinase Detection reagent (which converts ADP to ATP as a substrate for luciferase-based luminescence), was added immediately after at 5uL/well, followed by one final ten minute room temperature incubation. The plates were measured on a ViewLux plate reader for luminescent signal using a clear filter with a one second exposure. The %Activity was determined from the corrected luminescence values. 1x (1.25nM) and 0x PFK enzyme controls (untreated) were included to normalize %Activity of identified inhibitors; 0x enzyme values corresponded to 100%Activity (full inhibition), while 1x PFK enzyme values were used to normalize 0% Activity (no inhibition).
A general note: Counterscreens check selectivity or assay interference.
For `Cc1cc(NS(=O)(=O)Cc2ccc(NC(=O)Cc3ccc(Cl)c(Cl)c3)cc2)no1`, the Potency is 3260 nM (active).

Consider `Cc1cc(N[S+](=O)([O-])c2ccc(NC(=O)Cc3ccc(Cl)nc3)cc2)no1`, for which the Potency was 20600 nM (active).

With `O=C(Cc1ccc(Cl)c(Cl)c1)Nc1ccc(S(=O)(=O)Nc2cccc(O)c2)cc1`, the Potency was 1630 nM (active).

On to `Cc1cc(NS(=O)(=O)c2ccc(NCCc3ccc(Cl)c(Cl)c3)cc2)no1`, for which the Potency was 16300 nM (active).

For `Cc1cc(NS(=O)(=O)c2ccc(NC(=O)Cc3ccc(Cl)c(Cl)c3)cc2)n(C)n1`, the Potency is 1160 nM (active).

As to `O=C(Cc1ccc(Cl)c(Cl)c1)Nc1ccc(S(=O)(=O)Nc2ccon2)cc1`, the Potency was 130 nM (active).

Take `Cc1cc(NS(=O)(=O)c2ccc(NC(=O)CCc3ccc(Cl)c(Cl)c3)cc2)no1`: the Potency is 6510 nM (active).

For the molecule `Cc1cc(NC(=O)c2csc(NC(=O)Cc3ccc(Cl)c(Cl)c3)n2)no1`, the Potency entry is “inactive”.

As to `Cc1cc(NS(=O)(=O)c2cccc(NC(=O)Cc3ccc(Cl)c(Cl)c3)c2)no1`, the Potency was 16300 nM (active).

`O=C(Cc1ccc(Cl)c(Cl)c1)Nc1ccc(S(=O)(=O)Nc2ccccc2)cc1`: the Potency was 16300 nM (active).

For the molecule `Cc1cc(NS(=O)(=O)c2ccc(NC(=O)Cc3ccc(Cl)c(Cl)c3)cc2)on1`, the Potency is 231 nM (active).

As for `CCOC(=O)c1cccc(NS(=O)(=O)c2ccc(NC(=O)Cc3ccc(Cl)c(Cl)c3)cc2)c1`, the Potency entry was “inactive”.

Regarding `Cc1cc(NS(=O)(=O)CCNC(=O)Cc2ccc(Cl)c(Cl)c2)no1`, the Potency is 16300 nM (active).

`COc1ccc(CC(=O)Nc2ccc(S(=O)(=O)Nc3cc(C)on3)cc2)cc1OC`: the Potency entry is “inactive”.

In the case of `O=C(Cc1ccc(Cl)c(Cl)c1)Nc1ccc(S(=O)(=O)Nc2cccc(C(=O)O)c2)cc1`, the Potency is 580 nM (active).

Consider `Cc1cc(NS(=O)(=O)c2ccc(NC(=O)Cc3ccc4ccccc4c3)cc2)no1`, for which the Potency is 1830 nM (active).

In the case of `Cc1cc(NS(=O)(=O)c2ccc(NC(=O)Cc3ccc(Cl)c(C(F)(F)F)c3)cc2)no1`, the Potency is 919 nM (active).

Regarding `CN(C)c1cccc(NS(=O)(=O)c2ccc(NC(=O)Cc3ccc(Cl)c(Cl)c3)cc2)c1`, the Potency is 11600 nM (active).

As to `Cc1cc(NS(=O)(=O)c2ccc(NC(=O)Cc3ccc(Cl)cc3Cl)cc2)no1`, the Potency was 14600 nM (active).

For `Cc1cc(NS(=O)(=O)c2ccc(NC(=O)Cc3ccc(C)c(C)c3)cc2)no1`, the Potency was 6510 nM (active).

Turning to `Cc1cc(NS(=O)(=O)c2ccc(NC(=O)Cc3ccc(C)c(F)c3)cc2)no1`, the Potency is 4610 nM (active).

As for `Cc1cc(NS(=O)(=O)c2ccc(NC(=O)Cc3ccc(Cl)c(F)c3)cc2)no1`, the Potency was 651 nM (active).

For the molecule `Cc1cc(NS(=O)(=O)c2ccc(NC(=O)Cc3ccc(Cl)cc3)cc2)no1`, the Potency is 1460 nM (active).

Turning to `O=C(Cc1ccc(Cl)c(Cl)c1)Nc1ccc(S(=O)(=O)O)cc1`, the Potency is 461 nM (active).

`Cc1cc(NS(=O)(=O)c2ccc(NC(=O)Cc3ccc(Cl)c(Cl)c3)cc2)no1`: the Potency is 231 nM (active).

As for `Cc1cc(NC(=O)c2ccc(NC(=O)Cc3ccc(Cl)c(Cl)c3)cc2)no1`, the Potency result is “inactive”.

On to `Cc1cc(NS(=O)(=O)c2ccc(N(C)C(=O)Cc3ccc(Cl)c(Cl)c3)cc2)no1`, for which the Potency was 1300 nM (active).

In the case of `Cc1cc(N[S+](=O)([O-])c2ccc3cc(NC(=O)Cc4ccc(Cl)c(Cl)c4)ccc3c2)no1`, the Potency was 4610 nM (active).

Consider `O=C(Cc1ccc(Cl)c(Cl)c1)Nc1ccc(S(=O)(=O)Nc2ccn[nH]2)cc1`, for which the Potency was 730 nM (active).

On to `Cc1cc(NS(=O)(=O)c2ccc(C(=O)NCc3ccc(Cl)c(Cl)c3)cc2)no1`, for which the Potency was 2910 nM (active).

Regarding `Cc1cc(NS(=O)(=O)c2ccc(NS(=O)(=O)Cc3ccc(Cl)c(Cl)c3)cc2)no1`, the Potency result is “inactive”.

As for `O=C(Cc1ccc(Cl)c(Cl)c1)Nc1ccc(S(=O)(=O)Nc2ccc(C(=O)O)cc2)cc1`, the Potency is 291 nM (active).

For `Cc1cc(N(C)S(=O)(=O)c2ccc(NC(=O)Cc3ccc(Cl)c(Cl)c3)cc2)no1`, the Potency is 2060 nM (active).

Consider `O=C(Cc1ccc(Cl)c(Cl)c1)Nc1ccc(S(=O)(=O)Nc2cncnc2)cc1`, for which the Potency was 730 nM (active).

For the molecule `Cc1cc(NS(=O)(=O)c2ccc(NC(=O)Cc3cccc(Cl)c3)cc2)no1`, the Potency was 2590 nM (active).
